Compound activity from PubChem BioAssay.
D1 antag – antagonists of human D1 dopamine receptor | activity change, negative = inhibition, % at 10 µM | P21728 | 360,000 compounds, 3.2% hits | HEK293 TREx D1 cells, calcium flux, dopamine EC80; active compounds read low; in the data active means activity change below about -30%
Target sequence (P21728 whole entry, looked up): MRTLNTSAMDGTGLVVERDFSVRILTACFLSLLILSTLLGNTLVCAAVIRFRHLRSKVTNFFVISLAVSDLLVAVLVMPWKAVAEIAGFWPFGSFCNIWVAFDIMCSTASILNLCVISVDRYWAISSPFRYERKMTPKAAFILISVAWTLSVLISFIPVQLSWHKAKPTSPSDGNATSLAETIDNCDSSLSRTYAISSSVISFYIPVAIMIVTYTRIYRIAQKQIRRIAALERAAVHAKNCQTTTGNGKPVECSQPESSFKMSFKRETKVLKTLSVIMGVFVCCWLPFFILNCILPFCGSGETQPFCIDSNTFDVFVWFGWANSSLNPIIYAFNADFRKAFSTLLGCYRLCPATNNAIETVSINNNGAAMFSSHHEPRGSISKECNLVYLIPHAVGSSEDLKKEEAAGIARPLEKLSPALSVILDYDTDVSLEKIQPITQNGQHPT
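Kinetic fluorescence of a calcium dye serves as the read-out. D1-expressing Hek293 Trex cells, induced overnight at 30 C, are exposed to compound for 180 s before an EC80 dopamine addition, then read 180 s further.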
D1 agonist – human D1 receptor agonism; P21728; HEK293 T-REx D1 cells, calcium flux, agonist mode; activation, % at 2 µM; 360,000 compounds, 1% hits; AID 504660; in the data active means activation above about 30%
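Tetracycline-induced HEK293 TREx D1 cells, force-coupled to calcium signalling, were dye-loaded with a no-wash calcium kit. Compound was pin-added after a 10 s baseline. Fluorescence was read kinetically at 1 cycle/s for 180 s, with calcium rises flagged as agonism.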
TRPV1 agonist – activates the human vanilloid receptor TRPV1; TRPV1-expressing cells, Fluo-8 calcium influx, agonist mode; 320,000 compounds, 0.19% hits; activation, % at 8.33 µM; AID 540275; in the data active means activation above about 80%; inconclusive means between about 30% and that limit
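TRPV1-expressing cells were cultured overnight at 35.5C and loaded with Fluo-8 calcium dye for 40 to 90 min at room temperature. After a 10 s baseline, compound was added and calcium influx was read kinetically for 3 min (ex 480/em 520 nm).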
TRPV1 potentiator – potentiators of human vanilloid receptor 1 (TRPV1); TRPV1-expressing cells, Fluo-8 calcium influx, capsaicin EC20 potentiation; potentiation, % at 8.33 µM; 320,000 compounds, 0.02% hits; AID 540277; in the data active means potentiation above about 80%; inconclusive means between about 30% and that limit
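TRPV1-expressing cells were cultured overnight at 35.5C and loaded with Fluo-8 calcium dye for 40 to 90 min at room temperature. After a 10 s baseline, compound was added and calcium influx was read kinetically for 3 min (ex 480/em 520 nm).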
D1 PAM – potentiators of human D1 dopamine receptor. 360,000 compounds, 0.036% hits. HEK293 TREx D1 cells, calcium flux, dopamine EC20 potentiation. AID 504651. P21728. potentiation, % at 10 µM; in the data active means potentiation above about 30%
A number is an active result; – = inactive; ? = inconclusive; · = no result given. Rows were chosen to be rich in hits. Some 4.2% of all compounds tested hit in one or more screens of this group.

SMILES	D1 antag	D1 agonist	TRPV1 agonist	TRPV1 potentiator	D1 PAM
Cc1cccc(C)c1NC(=O)COC(=O)c1c2c(nc3ccccc13)/C(=C\c1ccc3c(c1)OCO3)CCC2	-33	94	?	–	–
Cc1ccccc1Cn1c2ccccc2c2cnn(CC(=O)NC(C)CCc3ccccc3)c(=O)c21 (stereo not given)	–	–	·	·	–
COc1cc2c(cc1OC)CN(C(=O)c1cccc(S(=O)(=O)N3CCc4ccccc43)c1)CC2	-33.9	–	–	–	–
CNC(=O)c1[nH]cnc1C(=O)N[C@@H](C)C(=O)OCc1ccccc1	-34	–	–	–	–
COc1cccc(CCNC(=O)c2cnc3sc(N4CCCC4)nn3c2=O)c1	–	–	·	·	–
Cc1ccc(NC(=O)CCCn2c(=O)c3cccn3c3ccccc32)cc1C	–	–	·	·	–
Cc1ccccc1OCc1nc2ccccc2c(=O)n1/N=C/c1cn[nH]c1-c1ccccc1	–	–	–	–	–
COc1cc(F)c(S(=O)(=O)N2CCN(S(=O)(=O)c3ccc4c(c3)OCCO4)CC2)c(F)c1	–	–	·	·	–
CC(C)c1ccc(/C=C2\SC(N3CCOCC3)=NC2=O)cc1	–	–	?	–	–
CCC(C)NC(=O)c1sc2nc(C)c(C(=O)Nc3ccc(C)cc3C)c(-c3ccc(NC(C)=O)cc3)c2c1N (stereo not given)	–	–	·	·	–
COc1cccc(CNS(=O)(=O)c2cc3c(cc2Cl)NC(=O)CO3)c1	–	–	–	–	–
CCc1ccccc1N1CCN(S(=O)(=O)c2ccc(F)c(C)c2)CC1	-37	–	–	–	–
COc1ccc(CNC(=O)CSCc2nc(-c3ccccc3C)oc2C)cc1	–	–	·	·	–
N#C/C(=C\c1ccc(OCCN2CCOCC2)cc1)C(=O)Nc1ccccc1	-30	–	–	–	–
CC(O)[C@H]1CC[C@H]2[C@@H]3CC[C@H]4C[C@@H](O)CC[C@]4(C)[C@H]3C(=O)C[C@]12C (stereo not given in full)	–	–	–	?	–
CC(C)CNS(=O)(=O)c1ccc(N2CCCCS2(=O)=O)cc1	-44	–	·	·	–
Cc1ccc2nc(/C(C#N)=C\c3ccc([N+](=O)[O-])o3)[nH]c2c1	–	–	–	–	–
CCN(CC)c1ccc(/C=C(\C#N)C(=O)NCc2ccccc2)cc1	–	57.7	–	–	–
Cc1ccccc1-c1noc(-c2cc(C(C)C)[nH]n2)n1	–	–	·	·	–
CC(=O)Nc1ccc(NC(=O)c2ccc(C3SCC(=O)N3CCc3ccccc3)cc2)cc1 (stereo not given)	-52.2	–	–	–	–
CCc1ccc(NC(=O)C2CCN(S(=O)(=O)c3ccc4c(c3)CC(C)N4C(C)=O)CC2)cc1 (stereo not given)	-31	–	–	–	–
CCOC(=O)CC(NC(=O)c1cc2c(=O)n3cccc(C)c3nc2s1)c1ccc(OCC)c(OC)c1 (stereo not given)	–	–	·	·	–
O=C(Nc1ccc(Cl)cc1)Nc1cccc2nsnc12	–	–	86.6	–	–
COc1ccc(C(=O)NCCSC2CCCCC2)cc1	-43	–	?	–	–
Cc1cccc(C)c1OC(=O)CSc1nnc(CNC(=O)c2ccccc2)o1	–	–	·	·	–
SMILES	D1 antag	D1 agonist	TRPV1 agonist	TRPV1 potentiator	D1 PAM
O=C(CSc1nccc(=O)[nH]1)Nc1ccc2c(c1)OCCO2	-57.8	–	–	–	–
CCOc1ccc(N2CC(NC(=O)Cc3ccccc3)CC2=O)cc1 (stereo not given)	·	–	·	·	–
COc1ccc(S(=O)(=O)NCC(c2ccco2)N2CCN(c3ccccc3F)CC2)cc1OC (stereo not given)	·	–	·	·	–
CN1/C(=C\C(=S)NC(=O)c2cccc(Br)c2)C(C)(C)c2ccccc21	-69	–	–	–	–
CCOc1ccc(NC(=O)c2ccc(NC(=O)c3ccc(CN4CCOCC4)cc3)cc2)cc1	-34	–	–	–	–
CN(C)c1ccc(C=C(c2nnnn2-c2ccccc2)c2nnnn2-c2ccccc2)cc1	–	61.4	–	–	–
Cc1ccc(C)n1-n1cnc2sc3c(c2c1=O)CCC3	-33.0	–	–	–	–
CCOc1ccc(S(=O)(=O)NCCc2csc(-c3ccc(Cl)cc3)n2)cc1	–	–	·	·	–
CCCCn1c(CN2CCN(c3cccc(Cl)c3)CC2)nc2c1c(=O)n(C)c(=O)n2C	-31	–	–	–	–
